The campaign covered roughly 39,000 compounds. About 1,500 (3.8%) were called active. Many of the other results were omitted from the sample, so actives are more common in it than they were.
Tested on: HSkMC (human skeletal muscle cells)
Experiment: cytotoxicity call (relative viability < 0.9)
Settings: 10 µM

Compound | cytotoxicity call
C[C@H]1CN([C@@H](C)CO)C(=O)Cc2cc(NC(=O)Nc3cccc4c3CCCC4)ccc2O[C@H]1CN(C)S(=O)(=O)c1ccc(Oc2ccccc2)cc1 | inactive
COc1ccc(CN(C)C[C@@H]2OCCCC[C@H](C)Oc3ccc(NC(=O)CCC(F)(F)F)cc3C(=O)N([C@@H](C)CO)C[C@@H]2C)cc1 | inactive
Cc1cc(C(=O)Nc2cccc3c2O[C@H](CN(C)S(=O)(=O)c2ccccc2)[C@H](C)CN([C@@H](C)CO)C3=O)n(C)n1 | inactive
C[C@H](CO)N1C[C@H](C)[C@H](CN(C)Cc2ccc(Oc3ccccc3)cc2)Oc2ccc(NC(=O)Nc3ccc4c(c3)OCO4)cc2C1=O | inactive
O=C1CSC(/N=C/c2ccccc2O)=NN1 | active
C[C@@H]1CN([C@H](C)CO)C(=O)c2cc(NS(=O)(=O)c3ccccc3)ccc2O[C@H]1CN(C)Cc1ccc(-c2ccccc2)cc1 | inactive
O=C(C[C@@H]1C=C[C@@H](NS(=O)(=O)c2ccccc2F)[C@@H](CO)O1)NCCCN1CCOCC1 | inactive
C[C@@H]1CCCCO[C@@H](CN(C)S(=O)(=O)c2cccs2)[C@H](C)CN([C@H](C)CO)C(=O)c2cc(NC(=O)CCC(F)(F)F)ccc2O1 | inactive
COc1cccc(CNC(=O)c2cc3c(c(-c4cccc(-c5ccc(C#N)cc5)c4)n2)[C@@H](CCO)N([S@](=O)C(C)(C)C)C3)c1 | active
Cc1[nH]c(=O)[nH]c(=O)c1S(=O)(=O)N1CCN(c2ccccc2)CC1 | inactive
COc1ccc(S(=O)(=O)N(C)C[C@H]2Oc3ccc(NC(=O)Cn4cnnn4)cc3CC(=O)N([C@@H](C)CO)C[C@@H]2C)cc1 | inactive
C[C@@H]1CCCCO[C@H](CN(C)CC2CCCCC2)[C@H](C)CN([C@H](C)CO)C(=O)c2cc(NC(=O)Nc3cccc4ccccc34)ccc2O1 | active
CCOC(=O)CN1CCN(C=O)CC1 | inactive
C[C@@H]1CN([C@@H](C)CO)C(=O)c2cc(NC(=O)NC3CCCCC3)ccc2O[C@@H](C)CCCCO[C@H]1CN(C)C(=O)Cc1ccccc1 | inactive
C[C@H](CO)N1C[C@H](C)[C@H](CN(C)Cc2ccc(-c3ccccc3)cc2)Oc2ccc(NS(=O)(=O)c3ccc(F)cc3)cc2CC1=O | active
C[C@@H]1CN([C@@H](C)CO)C(=O)c2cc(C#Cc3ccncc3)cnc2O[C@H]1CN(C)C(=O)c1ccccc1F | inactive
Cc1ccc([C@@H]2CC(=O)N[C@@H]2C(N)=O)cc1 | inactive
